Assay results reported in ChEMBL document CHEMBL3988442, “University of Dundee, Small-Polar-MMV Screening Library” (2021).
The campaign covered roughly 38,000 compounds. About 1,200 (3.2%) showed an effect of 50% or more. The median lay at about -58%. For the sample, strong results were picked, then their nearest neighbours and some compounds at random.

System: Plasmodium falciparum
Assay: Calibr Malaria Delayed Death Assay SOP
Assay type: functional, organism-based
Set-up: scale not given: in the data most compounds retested in dose-response had high values
Details: concentration 4.99e-06 (unit not given; other assays of the set use mol/L)

Structure (SMILES)	Percent Effect
CN1CCCN(C(=O)NCCNc2cnccn2)CC1	-4.347%
O=C(O)c1coc(COc2cccc3cnccc23)n1	-75.43%
COCC1CC2(CCN(CC3CC3)CC2)CN1Cc1csc(C)n1.O=C(O)C(F)(F)F.O=C(O)C(F)(F)F (stereo not drawn)	52%
Cn1cc(N2CCCC(NCc3cccc4c3OCCCO4)C2)cn1 (stereo not drawn)	-37.41%
CCCN1CCCN(S(=O)(=O)c2cnc3onc(C)c3c2)CC1	-59.23%
O=C1COc2cc(C(=O)NS(=O)(=O)c3ccc(F)cc3)ccc2N1	-21.19%
Cc1ccccc1CNCc1cc(Cl)ccc1O	74.83%
CNC(=O)COC(=O)c1ccn(-c2ccc(Cl)c(Cl)c2)n1	-33.36%
CNC(=O)[C@@H]1CC[C@@H]2[C@@H](CCN2Cc2cn(C)c3ccccc23)O1.O=C(O)C(F)(F)F	-13.73%
CSc1ncn(-c2nc(NC3CC3)nc(N(C)C)n2)n1	-74.3%
CN(C(=O)CN1CCCC1Cc1ccccc1)c1ccccc1 (stereo not drawn)	20.57%
COc1ccccc1CCN(C)Cc1nc(N)nc(N(C)C)n1	69.03%
CN(C(=O)Nc1cccnc1)C1CCN(c2ccc(Cl)cc2)CC1	4.443%
Cc1cnn(CCNCc2c(C)nn(Cc3ccccc3)c2C)c1	31.58%
COc1nccc(N2CC[C@@H](N3CCC(O)CC3)[C@H](O)C2)c1C#N	-80.42%
Cc1ccc(-c2cn3c(n2)CO[C@@H](CNCc2cnn(C)c2)C3)cc1	-51.89%
O=C(O)C(F)(F)F.O=C(O)C(F)(F)F.c1cncc(N2CCCC3(CCN(CCN4CCCC4)CC3)C2)c1	91.95%
CNCc1cc(F)ccc1Oc1ccc(F)cc1	15.63%
COC(=O)N1CCCN(Cn2nc(C)c(Br)c2C)CC1	-78.94%
O[C@@]1(CN2CCN(Cc3ccncc3)CC2)CCCN2CCCC[C@@H]21	-71.07%
CCOCC1CN(C(=O)c2cnccn2)Cc2cnn(CC3CC3)c21.O=C(O)C(F)(F)F (stereo not drawn)	-137.9%
COc1cccc(OC)c1CN1CC(=O)N(c2ccc(C)cc2)CC1C (stereo not drawn)	75.45%
CC1(C)CCN1C(=O)c1cc(F)cc2[nH]cnc12	-143.1%
CC(C)(C)OC(=O)N1CCCN(c2nnc(Br)s2)CC1	-110%
O=C(c1cccs1)N1CC[C@H](O)[C@@H]1Cc1ccccc1	-5.522%
Cc1nc(CN2CCC23CCN(Cc2ccoc2)CC3)cs1	35.85%
Cc1noc(C)c1CN1C[C@@H]2CCCO[C@@H]2[C@H](Nc2ccccn2)C1.O=C(O)C(F)(F)F.O=C(O)C(F)(F)F	-37.64%

Structure (SMILES)	Percent Effect
Cc1ccc(CN2CCC3(CC2)CC3CN(C)Cc2cccnc2)o1.O=C(O)C(F)(F)F.O=C(O)C(F)(F)F.O=C(O)C(F)(F)F (stereo not drawn)	69.86%
CN1CCOC(CNC(=O)C2(c3cccc(C(F)(F)F)c3)CCCC2)C1 (stereo not drawn)	55.27%
CCOC(=O)C1(CCOC)CCCN(Cc2nccn2CC)C1 (stereo not drawn)	6.985%
NC(=O)Cc1ccc(OCc2noc(C(=O)N3CCCC3)n2)cc1	-126.1%
CCn1nc(C)c2nc(C(C)C)nc(N3CCC(O)CC3)c21	-68.6%
COc1ccccc1CN(Cc1cccc(C)c1)C(=O)[C@@H](N)CC(=O)O	-17.66%
CO[C@@H]1CCN(Cc2nccs2)C[C@@H]1Cc1cccc(C)c1.O=C(O)C(F)(F)F	-13.39%
CCS(=O)(=O)N1CCC2(CCN(C(=O)c3cccs3)CC2)CC1	-4.516%
CN(CC1COCCO1)c1ncnc2cc(F)ccc12 (stereo not drawn)	-82.12%
Cc1noc(C)c1CN1C[C@@H]2C[C@@H](C)O[C@@H]2C1.O=C(O)C(F)(F)F	-81.78%
Cc1cccc(C(C)(C)CNC(=O)CN(C)S(=O)(=O)c2cccnc2)c1	-59.91%
Cc1ccc(C)n1-c1c(C(=O)NCC(c2ccsc2)N(C)C)cnn1C (stereo not drawn)	-29.69%
CN(Cc1cccc(C#N)c1)Cn1nc(C(C)(C)C)ccc1=O	-75.82%
Cc1n[nH]cc1CNCC(O)c1ccc(F)c(F)c1.Cl (stereo not drawn)	-33.27%
CC(C)CN1CCC(NCCNc2cccnc2)CC1	78.75%
Cc1cc(N(Cc2cccnc2)C2CC2)n2nc(C(F)(F)F)nc2n1	22.81%
CCn1cnnc1CNC(=O)N1CCN(c2cccc(C)c2)CC1	-132.8%
CC(C)N(C)Cc1cnc2n1CCN(C(=O)Cc1ccccn1)C2.O=C(O)C(F)(F)F.O=C(O)C(F)(F)F	-6.542%
Cn1nnc2c1C(COCC1CC1)CN(C(=O)Cc1cccs1)C2 (stereo not drawn)	-35.42%
Cn1c(C2CC2)nc2c1CCN(CCOc1ccccc1C#N)C2	-3.674%
CN(C)c1cc(C(=O)NCc2cccnc2-n2cncn2)ccn1	-24.53%
O=C1CNc2ncnc(Nc3cnn(Cc4cccc(F)c4)c3)c2N1	-137.4%
Cl.Cn1cccc1C(=O)N1CCc2c(CNS(C)(=O)=O)cncc2C1	-73.02%
O=C(c1ccc[nH]1)N1CCOCC2(CCN(C3CCOCC3)C2)C1 (stereo not drawn)	-29.73%
CCn1ccnc1CN(C)C(=O)Cn1ccc2ccccc2c1=O	-48.52%
O[C@H]1CC[C@@H](Cc2cc(-c3ccc(F)cc3)on2)O[C@@H]1CNCC1CC1	62.55%
